Results reported in the supplement of paper PMC10849652.
Of roughly 7,900 targets only a part is listed; those with a hit were picked by preference. About 0.6% of all pairs of compound and target were hits. Unmarked numbers belong to inactive results.

Compound: CN1CC[C@H](c2c(O)cc(O)c3c(=O)cc(-c4ccccc4Cl)oc23)[C@H](O)C1 [alvocidib]
Assay: log2 fold change, soluble protein after heating vs DMSO (PISA); higher = thermal stabilisation; K562 cells, 10 uM, 30 min; active = over 0.2 and 3.5 SD of the protein, either way, in both replicates (recomputed)
Procedure, shortened: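 K562 cells (2×10^6 cells/mL) were treated with 10 μM compound for 30 min, and aliquots were heated for 3 min over 48°C-58°C. Pooled aliquots were extracted in PBS with 0.5% NP-40 at 4°C, and the supernatant after 21,000xg for 90 min was measured by TMTpro 16plex LC-MS/MS with channel sums equalised. Reported thermal stability, relative to control samples and from duplicates, is a log2 fold change.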

Sequence of UniProt O15460 (O15460 whole entry, looked up): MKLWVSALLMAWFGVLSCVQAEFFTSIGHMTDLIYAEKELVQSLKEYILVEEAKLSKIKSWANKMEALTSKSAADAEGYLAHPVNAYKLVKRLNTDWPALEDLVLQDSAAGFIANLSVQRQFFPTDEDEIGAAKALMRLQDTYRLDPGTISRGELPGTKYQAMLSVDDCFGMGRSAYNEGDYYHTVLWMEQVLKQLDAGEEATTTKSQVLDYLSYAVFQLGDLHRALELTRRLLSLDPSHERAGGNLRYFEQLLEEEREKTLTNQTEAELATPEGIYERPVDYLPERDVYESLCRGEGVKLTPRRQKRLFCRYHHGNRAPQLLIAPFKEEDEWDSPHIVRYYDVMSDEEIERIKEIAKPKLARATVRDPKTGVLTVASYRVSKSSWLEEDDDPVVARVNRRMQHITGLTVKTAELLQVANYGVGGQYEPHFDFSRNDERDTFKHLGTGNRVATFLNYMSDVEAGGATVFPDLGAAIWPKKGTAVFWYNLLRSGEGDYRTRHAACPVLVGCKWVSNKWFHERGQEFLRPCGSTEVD
Sequence of UniProt Q9BZQ8 (Q9BZQ8 whole entry, looked up): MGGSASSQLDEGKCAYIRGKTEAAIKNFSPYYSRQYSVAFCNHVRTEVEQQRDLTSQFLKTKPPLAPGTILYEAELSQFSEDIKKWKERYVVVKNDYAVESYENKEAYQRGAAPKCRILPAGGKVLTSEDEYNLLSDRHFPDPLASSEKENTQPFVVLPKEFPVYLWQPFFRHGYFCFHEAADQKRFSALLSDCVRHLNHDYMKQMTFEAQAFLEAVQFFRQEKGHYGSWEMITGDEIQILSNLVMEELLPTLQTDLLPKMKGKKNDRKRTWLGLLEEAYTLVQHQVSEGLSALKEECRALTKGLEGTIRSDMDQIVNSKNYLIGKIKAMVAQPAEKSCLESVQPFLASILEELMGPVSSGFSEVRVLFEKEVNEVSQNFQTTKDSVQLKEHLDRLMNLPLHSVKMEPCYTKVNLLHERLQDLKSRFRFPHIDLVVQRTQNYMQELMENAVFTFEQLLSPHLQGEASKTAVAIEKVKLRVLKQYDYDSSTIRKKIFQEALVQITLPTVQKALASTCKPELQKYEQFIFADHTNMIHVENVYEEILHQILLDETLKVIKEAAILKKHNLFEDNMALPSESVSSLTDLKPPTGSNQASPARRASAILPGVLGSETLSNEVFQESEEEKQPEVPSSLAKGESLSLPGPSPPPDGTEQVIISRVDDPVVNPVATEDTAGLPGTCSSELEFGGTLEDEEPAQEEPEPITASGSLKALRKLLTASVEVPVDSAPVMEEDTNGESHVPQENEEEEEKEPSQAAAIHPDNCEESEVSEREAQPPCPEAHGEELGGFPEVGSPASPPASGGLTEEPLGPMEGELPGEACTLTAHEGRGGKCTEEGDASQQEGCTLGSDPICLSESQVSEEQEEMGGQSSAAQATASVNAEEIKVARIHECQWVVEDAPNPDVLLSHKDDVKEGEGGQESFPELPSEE
Sequence of UniProt Q7Z3U7 (Q7Z3U7 whole entry, looked up): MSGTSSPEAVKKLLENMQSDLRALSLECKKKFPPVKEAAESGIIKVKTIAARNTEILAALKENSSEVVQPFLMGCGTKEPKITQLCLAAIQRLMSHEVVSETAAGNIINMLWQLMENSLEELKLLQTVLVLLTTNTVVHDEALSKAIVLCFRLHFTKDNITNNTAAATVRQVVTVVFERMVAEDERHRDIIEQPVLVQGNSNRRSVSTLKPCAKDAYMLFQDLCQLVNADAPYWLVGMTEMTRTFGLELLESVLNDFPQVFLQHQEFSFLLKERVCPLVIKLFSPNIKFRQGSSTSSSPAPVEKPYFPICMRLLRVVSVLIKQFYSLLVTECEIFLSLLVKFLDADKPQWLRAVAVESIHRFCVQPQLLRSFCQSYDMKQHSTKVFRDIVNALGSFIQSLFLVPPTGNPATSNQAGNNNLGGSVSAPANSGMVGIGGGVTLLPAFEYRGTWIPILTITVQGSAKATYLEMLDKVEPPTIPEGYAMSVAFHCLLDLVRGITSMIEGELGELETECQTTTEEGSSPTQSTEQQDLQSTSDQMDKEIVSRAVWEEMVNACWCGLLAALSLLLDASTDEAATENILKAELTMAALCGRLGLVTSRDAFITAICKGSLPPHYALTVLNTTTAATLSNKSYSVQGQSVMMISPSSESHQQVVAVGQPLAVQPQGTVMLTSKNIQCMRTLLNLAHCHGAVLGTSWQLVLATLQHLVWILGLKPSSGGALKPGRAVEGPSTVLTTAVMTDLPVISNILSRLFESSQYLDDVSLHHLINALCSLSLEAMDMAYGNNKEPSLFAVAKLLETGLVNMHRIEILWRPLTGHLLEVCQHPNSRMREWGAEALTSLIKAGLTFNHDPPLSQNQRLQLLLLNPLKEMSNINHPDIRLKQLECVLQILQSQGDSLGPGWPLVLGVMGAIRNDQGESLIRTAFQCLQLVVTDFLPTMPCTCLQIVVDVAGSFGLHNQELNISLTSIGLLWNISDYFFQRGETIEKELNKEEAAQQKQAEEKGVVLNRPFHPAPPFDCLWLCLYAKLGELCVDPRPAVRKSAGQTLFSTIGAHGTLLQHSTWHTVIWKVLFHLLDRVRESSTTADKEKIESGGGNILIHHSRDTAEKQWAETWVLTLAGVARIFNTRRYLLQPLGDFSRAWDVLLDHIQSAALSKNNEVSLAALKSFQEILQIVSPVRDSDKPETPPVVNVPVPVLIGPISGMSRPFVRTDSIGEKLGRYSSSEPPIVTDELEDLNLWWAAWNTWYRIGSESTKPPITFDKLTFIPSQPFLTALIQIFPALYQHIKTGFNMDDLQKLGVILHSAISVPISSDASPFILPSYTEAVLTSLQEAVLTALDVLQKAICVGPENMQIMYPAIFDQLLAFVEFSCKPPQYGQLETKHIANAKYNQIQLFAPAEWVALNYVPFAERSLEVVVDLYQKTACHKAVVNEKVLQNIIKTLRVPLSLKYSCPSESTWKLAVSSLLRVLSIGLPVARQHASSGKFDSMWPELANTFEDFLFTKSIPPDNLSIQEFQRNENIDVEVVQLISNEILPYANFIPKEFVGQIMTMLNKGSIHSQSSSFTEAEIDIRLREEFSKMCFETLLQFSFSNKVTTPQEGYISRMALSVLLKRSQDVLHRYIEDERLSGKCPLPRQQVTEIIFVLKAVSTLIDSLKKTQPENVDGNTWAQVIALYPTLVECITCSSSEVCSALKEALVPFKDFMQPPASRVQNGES
Sequence of UniProt Q9H1E3 (Q9H1E3 whole entry, looked up): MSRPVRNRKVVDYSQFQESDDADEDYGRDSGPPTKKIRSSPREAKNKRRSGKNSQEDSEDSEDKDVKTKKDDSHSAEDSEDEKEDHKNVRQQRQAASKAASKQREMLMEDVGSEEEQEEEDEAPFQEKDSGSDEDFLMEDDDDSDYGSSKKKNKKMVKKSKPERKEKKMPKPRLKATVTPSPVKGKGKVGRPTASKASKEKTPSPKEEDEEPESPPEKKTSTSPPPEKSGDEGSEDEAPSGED
Sequence of UniProt Q96DE0 (Q96DE0 whole entry, looked up): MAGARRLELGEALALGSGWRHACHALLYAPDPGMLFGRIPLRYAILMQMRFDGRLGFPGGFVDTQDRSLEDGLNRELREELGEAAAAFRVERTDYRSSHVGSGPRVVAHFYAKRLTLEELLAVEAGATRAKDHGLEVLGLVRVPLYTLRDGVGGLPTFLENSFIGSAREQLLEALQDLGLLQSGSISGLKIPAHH
Sequence of UniProt Q8NCF5 (Q8NCF5 whole entry, looked up): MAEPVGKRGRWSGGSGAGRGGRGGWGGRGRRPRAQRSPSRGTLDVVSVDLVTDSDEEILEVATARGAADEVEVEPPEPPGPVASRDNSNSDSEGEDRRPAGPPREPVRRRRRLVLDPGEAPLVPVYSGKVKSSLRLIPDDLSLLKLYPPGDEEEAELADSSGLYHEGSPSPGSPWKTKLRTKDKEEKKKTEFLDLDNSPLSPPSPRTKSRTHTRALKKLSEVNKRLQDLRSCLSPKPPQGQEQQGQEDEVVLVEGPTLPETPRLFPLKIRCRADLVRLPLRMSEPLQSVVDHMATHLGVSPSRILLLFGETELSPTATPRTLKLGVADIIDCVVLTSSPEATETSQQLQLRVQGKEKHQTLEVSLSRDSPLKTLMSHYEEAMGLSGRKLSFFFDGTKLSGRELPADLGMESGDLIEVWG
Sequence of UniProt O14524 (O14524 whole entry, looked up): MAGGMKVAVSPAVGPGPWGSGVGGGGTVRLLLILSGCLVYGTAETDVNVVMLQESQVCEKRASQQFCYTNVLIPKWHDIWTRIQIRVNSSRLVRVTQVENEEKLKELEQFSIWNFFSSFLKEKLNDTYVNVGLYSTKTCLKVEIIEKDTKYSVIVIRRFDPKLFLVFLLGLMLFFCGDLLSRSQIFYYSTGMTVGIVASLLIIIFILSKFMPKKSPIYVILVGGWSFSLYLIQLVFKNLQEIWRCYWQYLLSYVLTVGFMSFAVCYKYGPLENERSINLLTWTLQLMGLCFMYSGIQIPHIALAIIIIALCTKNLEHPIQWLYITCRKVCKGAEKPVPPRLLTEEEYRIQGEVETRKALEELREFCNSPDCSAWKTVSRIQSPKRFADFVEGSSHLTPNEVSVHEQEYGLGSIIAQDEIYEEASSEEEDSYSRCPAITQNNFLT
Sequence of UniProt Q9HBL8 (Q9HBL8 whole entry, looked up): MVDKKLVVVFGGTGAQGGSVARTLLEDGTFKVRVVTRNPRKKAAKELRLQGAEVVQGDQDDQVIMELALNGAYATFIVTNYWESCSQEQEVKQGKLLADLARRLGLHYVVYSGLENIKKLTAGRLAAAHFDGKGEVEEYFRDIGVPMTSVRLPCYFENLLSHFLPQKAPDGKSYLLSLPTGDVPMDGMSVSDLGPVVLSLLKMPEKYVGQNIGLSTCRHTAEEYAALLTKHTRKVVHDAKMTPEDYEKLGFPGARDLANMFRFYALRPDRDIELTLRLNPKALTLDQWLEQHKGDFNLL
Sequence of UniProt Q9BWT6 (Q9BWT6 whole entry, looked up): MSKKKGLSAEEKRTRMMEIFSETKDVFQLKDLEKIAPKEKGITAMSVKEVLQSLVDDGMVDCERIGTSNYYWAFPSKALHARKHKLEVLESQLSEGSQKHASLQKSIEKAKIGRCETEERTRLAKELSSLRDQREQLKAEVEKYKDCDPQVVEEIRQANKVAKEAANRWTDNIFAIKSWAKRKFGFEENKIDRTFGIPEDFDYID

Row | Target | log2 fold change
1 | NOB1 (UniProt Q9ULX3) | 0
2 | MRPS25 (UniProt P82663) | -0.039
3 | NACC1 (UniProt Q96RE7) | -0.26
4 | NEMP1 (UniProt O14524) | -0.015
5 | MTHFD1 (UniProt P11586) | -0.055
6 | OXSM (UniProt Q9NWU1) | -0.046
7 | MT-ATP6 (UniProt P00846) | -0.058
8 | OTUD4 (UniProt Q01804) | 0.036
9 | MRPL50 (UniProt Q8N5N7) | 0.066
10 | NFATC2 (UniProt Q13469) | -0.199
11 | NUP205 (UniProt Q92621) | -0.127
12 | MRPS24 (UniProt Q96EL2) | -0.202
13 | MINK1 (UniProt Q8N4C8) | -0.027
14 | NUP85 (UniProt Q9BW27) | -0.023
15 | NOP56 (UniProt O00567) | 0.104
16 | P4HA2 (UniProt O15460) | 0.004
17 | NCAPH (UniProt Q15003) | -0.016
18 | MRPS15 (UniProt P82914) | -0.057
19 | NA, A0A096LPI6 | -0.02
20 | NQO1 (UniProt P15559) | -0.108

Row | Target | log2 fold change
21 | NIBAN1 (UniProt Q9BZQ8) | -0.037
22 | MPHOSPH10 (UniProt O00566) | 0.086
23 | NCAPD2 (UniProt Q15021) | -0.029
24 | NFATC2IP (UniProt Q8NCF5) | -0.107
25 | NARS2 (UniProt Q96I59) | -0.039
26 | NMT2 (UniProt O60551) | -0.021
27 | MTHFS (UniProt P49914) | -0.078
28 | NUCKS1 (UniProt Q9H1E3) | 0.115
29 | MYH11 isoform 2 (UniProt P35749) | -0.024
30 | NUP160 (UniProt Q12769) | -0.078
31 | NDUFA12 (UniProt Q9UI09) | -0.094
32 | NUDT21 (UniProt O43809) | -0.017
33 | NCOA7 (UniProt Q8NI08) | -0.052
34 | MON2 isoform 5 (UniProt Q7Z3U7) | -0.056
35 | NMRAL1 (UniProt Q9HBL8) | 0.001
36 | NMNAT1 (UniProt Q9HAN9) | 0.158
37 | MND1 (UniProt Q9BWT6) | 0.011
38 | NUDT16 (UniProt Q96DE0) | -0.075
39 | NGLY1 (UniProt Q96IV0) | -0.002
